Sampled rows, rich in hits. Any-hit rate of the full collection: about 17%.
HT1080 IDH1KD tx: kills HT-1080 cells with IDH1 knockdown; Potency, µM (series often up to 46.1 µM), inactives show at the highest dose activity, negative = toxicity, hits mostly cytotoxic; HT-1080 IDH1 knockdown viability, ATP luminescence, 48 h; AID 686971; 360,000 tested, 2% active;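 further: 0% = DMSO wells and -100% = cell-free medium wells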
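Assay cells: HT-1080 with IDH1 knockdown, 750 per well, RPMI/5% FBS. Exposure: 48 h at 37 °C following 2 h pre-incubation. Read: CellTiter-Glo luminescence; fitted concentration-response, curve class assigned.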
HT1080-NT tox: kills 2HG-producing HT-1080-NT fibrosarcoma cells; Potency, µM (highest dose often 46.1 µM), for the others: at the top dose activity, negative = less viability, hits mostly cytotoxic; HT-1080-NT fibrosarcoma viability, CellTiter-Glo ATP luminescence, 48 h; 360,000 tested, 1.6% active;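 further: NT is the 2HG producing partner of a matched IDH1 knockdown line; 0% = DMSO-treated cells and -100% = media-only wells without cells; nearly all actives have a fitted effect of over 55% in size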
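A 48-hour cytotoxicity screen used HT-1080-NT cells plated 2 hours before compound delivery. ATP-based CellTiter-Glo luminescence measured viability, normalized to DMSO and no-cell controls.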
DT40 TDP1 no CPT: qHTS for Inhibitors of human tyrosyl-DNA phosphodiesterase 1 (TDP1): qHTS in cells in absence of CPT; DT40 Tdp1-/- hTDP1 cells, no CPT, ATP luminescence, 48 h; AID 686978, 2013; 420,000 tested, 15% active; Potency, µM (top dose mostly 46.2 µM), for the others: top-dose activity change, negative = growth inhibition, hits mostly inhibitors; further: on the % scale 0 is the no-effect control and ±100 the full control effect; nearly all actives have a fitted effect of over 55% in size
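Growth kinetics read by CellTiter-Glo luminescence after ≥48 hr at 37 °C. Cells: DT40 Tdp1-/- stably carrying human TDP1, 400 per well, compound exposure in the absence of CPT (DMSO vehicle).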
TGFb SMAD3 inh: blocks TGF-b signaling | AID 588855 | 410,000 tested, 1.2% active | Potency, µM (top dose mostly 46.1 µM), inactives show at the top dose activity, negative = inhibition, usual class: inhibitors | HepG2 CAGA-GFP TGF-b/SMAD3 reporter, GFP fluorescence, 18 h; TGF-beta stimulated, 500 pg/mL final; further: on the % scale 0 is the no-effect control and ±100 the full control effect; nearly all actives have a fitted effect of over 65% in size
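Cell-based qHTS in HEPG2 carrying a CAGA-GFP Smad reporter; compounds added before 500 pg/mL final TGF-beta, 18 h incubation at 37 degrees C, GFP fluorescence quantified per cell by imaging cytometry.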
TDP1 cell CPT: DT40-hTDP1 cell growth loss with CPT. chicken DT40 Tdp1-/-;hTDP1 cells + 20 nM CPT, ATP luminescence, 48 h. Potency, µM (series often up to 46.2 µM), inactives show at the highest dose activity change, negative = growth inhibition, usual class: inhibitors. 420,000 tested, 12% active; further: on the % scale 0 is the no-effect control and ±100 the full control effect; nearly all actives have a fitted effect of over 55% in size
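Chicken DT40 Tdp1-/- cells complemented with human TDP1, 400 cells/well, exposed to compounds plus 20 nM camptothecin for at least 48 h at 37 C; viability read as ATP content by CellTiter-Glo luminescence.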
HepG2 viability: HepG2 cytotoxicity, counter-screen for TGF-b inhibitors | 410,000 tested, 0.76% active | HepG2 CAGA-GFP viability, ATP luminescence, 18 h | AID 588856 | Potency, µM (series often up to 46.1 µM), without a hit: top-dose activity change, negative = cytotoxicity, most hits filed as cytotoxic
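CellTiter-Glo luminescence gave cytotoxicity after 18 hours at 37 degrees C. The cells were HepG2 CAGA-GFP in 1% FBS DMEM, stimulated with 500 pg/mL TGF-beta after compound addition. %Activity was normalised to no-cell wells (complete cell-killing) and DMSO (no toxicity), and curves were fitted and classified.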
The depositor's hits bear a star; ? = inconclusive; · = no result shown; ! = not active in a repeat; [ ] = remark or other dose. The call rests on the fitted dose curve; in most records, active means well fitted curve in the direction sought with a large enough effect; inconclusive means small, poorly fitted or top-dose-only effect, or another doubt; inactive means no such curve, though single readings can be large; an effect the other way counts as inactive or inconclusive. Potency means the concentration at half of the fitted maximal effect.

SMILES	HT1080 IDH1KD tx	HT1080-NT tox	DT40 TDP1 no CPT	TGFb SMAD3 inh	TDP1 cell CPT	HepG2 viability
Cc1cc(=O)oc2cc(OCC(=O)N3CCC(C(=O)O)(c4ccccc4)CC3)ccc12	1%	-1%	5%	12%	-9%	-4%
Fc1ccc(CCNCc2ccccc2Cl)cc1	-6%	-2%	-24%	1%	-28%	-16%
CCN(CC)Cc1nccn1-c1ccc([N+](=O)[O-])cc1C(=O)c1ccccc1Cl	·	·	6µM*	·	-83%	·
C/C=C1/CN2CC[C@]34C(=C(C=O)[C@H]1C[C@@H]23)Nc1ccccc14	·	·	?	·	-14%	·
Cc1c(P(=S)(c2ccccc2)c2ccccc2)[n+]2ccccc2n1C	-20%	-22%	4.1µM*	-6%	5.8µM*	0%
CN1C(=O)/C(=C/c2ccc(Cl)s2)C(=O)NC1=S	?	?	9.2µM*	-14%	7.3µM*	-20%
CCN1C[C@]2(COC(=O)c3ccccc3N3C(=O)CC(C)C3=O)CC[C@H](OC)[C@@]34C5C[C@@H]6[C@@H](OC)C[C@@](O)(C5[C@H]6OC)[C@](O)([C@@H](OC)C23)[C@@H]14 (some centres not stated)	·	·	14%	·	4%	·
FC(F)(F)c1ccc2c(c1)ncn2C1CCN(Cc2nnnn2C2CCCCC2)CC1	-3%	-7%	?	?	?	-16%
O=[N+]([O-])c1ccccc1CN1CC=C(c2ccc(F)cc2)CC1	-5%	-17%	?	?	23µM*	-38%
CC1CCN(C(=O)N2c3ccccc3Sc3ccccc32)CC1	-5%[9.24 µM]	?	?	?	?	-21%
CC(C)N1CCN(Cc2c[nH]c3ccccc23)CC1CCO (configuration not stated)	-9%	-4%	-12%	-3%	?	-11%
Nc1nc(N)c2nc(CNc3ccc(C(=O)N[C@@H](CCC(=O)O)C(=O)O)cc3)cnc2n1	·	·	16µM*	·	?	·
c1cnc(N2CC[C@@]3(CCCNC3)C2)nc1	·	·	-25%	·	?	·
C[C@]12CCC(=O)C=C1CC[C@@H]1C2[C@H](O)C[C@]2(C)C(=O)CCC12 (some centres not stated)	0%	8%	-10%	13%	1%	-18%
Oc1ccc(Cl)cc1Sc1cc(Cl)ccc1O	21µM*	21µM*	18µM*	8.9µM*	18µM*	-124%
Oc1ccccc1-c1ccccc1	·	·	-10%	·	0%	·
O=C1CC(c2ccccc2Br)c2c(c3ccccc3oc2=O)O1 (configuration not stated)	·	·	-3%	20%	14%	1%
COc1ccc(C#Cc2ccc3c(c2)O[C@H](CN(C)S(=O)(=O)c2ccccc2F)[C@H](C)CN([C@H](C)CO)S3(=O)=O)cc1	0%	7%	21µM*	-21%	?	-1%
CN(C)C1C(=O)C(C(N)=O)=C(O)C2(O)C(=O)C3=C(O)c4c(O)cccc4C(C)(O)C3C(O)C12 (configuration not stated)	-8%	-23%	7.3µM*	22%	10µM*	3%
O=C(Oc1ccccc1)N1CCC2(CC1)CCN(C(c1ccccc1)c1ccccc1)CC2	·	·	-10%	·	-3%	·
O=C(Cn1ncc2c3ccccc3n(Cc3ccc(F)cc3)c2c1=O)N1CCC2(CC1)OCCO2	-12%	-19%	3.3µM*	17%	3.3µM*	-7%
COC(=O)C1=C(c2ccccc2)C[C@@H]2CC[C@H]1N2C(=O)NCc1cccc2ccccc12	-3%	-4%	?	-10%	?	-5%
NC(=O)Oc1ccc(Cc2ccccc2)cc1	·	·	?	·	-25%	·
FC(F)OC(F)(F)C(F)Cl (configuration not stated)	·	·	-13%	·	4%	·
CCC(=O)O[C@]1(c2ccccc2)CCN(C)C[C@H]1C	·	·	-29%	·	6%	·
SMILES	HT1080 IDH1KD tx	HT1080-NT tox	DT40 TDP1 no CPT	TGFb SMAD3 inh	TDP1 cell CPT	HepG2 viability
CC(=O)O[C@H]1C(=O)[C@@]2(C)C([C@H](OC(=O)c3ccccc3)[C@]3(O)C[C@H](O)C(C)=C1C3(C)C)[C@]1(OC(C)=O)CO[C@@H]1C[C@H]2O (some centres not stated)	-28%	-20%	5.8µM*	1%	7.3µM*	2%
COc1cc2c(cc1OC)-c1c(OC)c(OC)cc3c1[C@H](C2)N(C)CC3	-5%	-2%	16µM*	-2%	?	-21%
CCOc1cc(/C=N/NC(=O)c2cccs2)ccc1OC(=O)N1CCOCC1	-26%	-28%	16µM*	-5%	?	9%
Cc1nc2ccccc2c(=O)n1-c1ccc(C(=O)O)cc1	0%	-2%	24%	13%	-9%	2%
O=C(O)/C=C/CO	·	·	-4%	·	-3%	·
C[C@H]1C(=O)O[C@@H]2CCN3CC=C(COC(=O)[C@](C)(O)[C@]1(C)O)[C@H]23	8%	23%	?	0%	12µM*!	6%
COc1cc(NC(=O)c2ccco2)ccc1NC(=O)c1ccccc1Cl	-14%	-9%	?	0%	4%	2%
O=C(NN=Cc1ccc(N(CCCl)CCCl)cc1)c1cccc([N+](=O)[O-])c1	?	-26%	?	-53%	?	-40%
COC(=O)Nc1nc2ccccc2[nH]1	?	?	5.8µM*	-3%	6.5µM*	6%
CC(=O)O[C@H]1C[C@@H]2CC[C@@H]3[C@H](CC[C@]4(C)C(=O)CC[C@@H]34)[C@@]2(C)C[C@@H]1OC(C)=O	1%	10%	?	-1%	23µM*	-13%
CC(CNC(=O)c1ccc(CSc2nc3ccncc3n2Cc2ccc(F)cc2)cc1)c1ccccc1 (configuration not stated)	·	·	?	?	12%	-23%
Cc1ccccc1[N+](=O)[O-]	·	·	10%	2%	-4%	-10%

Source: PubChem BioAssay
